Data on nine molecules can be found in PubChem BioAssay (NCATS).

Each structure is given as a SMILES string. Inconclusive results are not listed. Entries that show only a call come without a potency. Active and inactive are the calls of the source. The call rests on the fitted dose curve; in most records, active means well fitted inhibition curve with a large enough effect; inconclusive means small, poorly fitted or top-dose-only effect; inactive means no such curve, though single readings can be large or run the other way.

The nature of this test: Primary fluorescence-based thiol-reactive (MSTI) qHTS assay for identification of artifact compounds. (AID 1845221).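 Further: thiol-reactive compounds lower the probe fluorescence signal; nearly all actives have a fitted effect of over 65% in size.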 Conditions: MSTI thiol-reactivity probe, 1 h; series mostly up to 53.8 µM. An outline of the steps:
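MSTI probe at 4 uM final in 2% DMSO/PBS pH 7.4; compounds, 1 h at room temperature in dark. Fluorescence Ex/Em 525/598 nm, normalised to Acetyl-MSTI and MSTI, fitted to 4-parameter Hill.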
A general note: In qHTS, concentration-response curves come from the screen itself.
On to `CC(C(=O)Nc1cc(C#N)ccc1CCCC(=O)O)c1ccc(F)c2ccccc12` (centres undefined), for which the Potency result was “inactive”.
For `CC(C)c1ccc2c(c1)[C@H](O)CC1[C@@](C)(C(=O)O)CCC[C@]21C` (some centres undefined), the Potency entry is “inactive”.
In the case of `Cc1ccc([C@@H]2CC=C(C(=O)O)[C@H](c3ccc(C(C)(C)C)cc3)N2S(=O)(=O)c2ccc(C)cc2)cc1`, the Potency entry was “inactive”.
Regarding `c1cc(-c2cc(C3CCNCC3)[nH]n2)ccn1`, the Potency result was “inactive”.
The result for `C[C@]1(C2CCCC2)Cc2cc(OCC(=O)O)c(Cl)c(Cl)c2C1=O` reads “inactive”.
In the case of `CC1=CCC[C@@H]2[C@](CCc3ccoc3)(C(=O)O)[C@H](C)CC[C@@]12C`, the Potency entry was “inactive”.
On to `CC1(C)C[C@@H]2[C@H](C1)[C@@]1(C)C[C@]13C(O)OC[C@]3(O)[C@H]2O` (some centres undefined), for which the Potency entry is “inactive”.
As to `CC1=CCC2C(C)(C)CCCC2(C)C1CC12OC1C(O)C(CO)=CC2O` (centres undefined), the Potency entry was “inactive”.
The result for `CC(=O)OC[C@]12[C@@H](OC(=O)c3ccoc3)C[C@@H]3[C@@H](OC(C)=O)[C@]1(OC3(C)C)[C@@](C)(O)C[C@H](OC(=O)c1ccoc1)[C@@H]2OC(=O)c1ccoc1` reads “inactive”.
